Most compounds without a hit are left out; they make up all but 2.3% or so of the library.
HttQ103 aggreg – mutant huntingtin aggregation inhibition | PC12 HttQ103-GFP aggregates, Acumen cytometry, 40 h | Potency, µM (top dose mostly 46.1 µM), actives largely listed as inhibitors | 1.1% of 220,000 active; note: nearly all actives have a fitted effect of over 60% in size
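Aggregate formation scored by laser-scanning cytometer (488 excitation, 500–530 emission) in lysed PC12 cells expressing Q103-GFP after 100 nM tebufenozide induction; library tested in dose series, with ATPLite reagent added in the multiplex.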
KDM4E inh – inhibitors of human JMJD2E histone demethylase. B2RXH2. Potency, µM (series often up to 57.1 µM), most hits filed as inhibitors. AID 2147. JMJD2E catalytic domain, FDH-coupled NADH fluorescence (FDH is formaldehyde dehydrogenase). 1.6% of 230,000 active; active = well fitted inhibition curve with a large enough effect, not every such curve was filed as active; inconclusive = small, poorly fitted or top-dose-only effect, or another doubt; inactive = no such curve, though single readings can be large or run the other way; note: nearly all actives have a fitted effect of over 50% in size
Target sequence (B2RXH2 1-337 limits assumed): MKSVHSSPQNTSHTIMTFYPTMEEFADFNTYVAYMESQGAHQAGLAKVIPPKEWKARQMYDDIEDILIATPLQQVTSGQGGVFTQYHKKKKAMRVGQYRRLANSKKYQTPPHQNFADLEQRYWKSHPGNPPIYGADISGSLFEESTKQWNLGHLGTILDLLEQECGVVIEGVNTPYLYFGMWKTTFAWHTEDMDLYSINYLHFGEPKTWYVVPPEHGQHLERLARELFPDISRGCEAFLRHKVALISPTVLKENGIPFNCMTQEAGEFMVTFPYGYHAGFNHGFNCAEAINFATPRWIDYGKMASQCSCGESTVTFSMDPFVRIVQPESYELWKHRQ
HTT ATP protect – Huntington cell model cytoprotection by ATP luminescence | PC12 HTT-Q103 induced, cytoprotection, ATP luminescence, 40 h | Potency, µM (top dose mostly 56.4 µM), actives largely listed as activators | 0.14% of 230,000 active; note: nearly all actives have a fitted effect of over 45% in size
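Cells were plated at 1500 per well in phenol red-free DMEM with 5% equine and 5% calf serum. Tebufenozide (100 nM final) and compounds were added, then ATPlite reagent, and luminescence was read.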
RGS12 GoLoco inh – inhibitors of human Gai1-RGS12 GoLoco interaction (red fluorophore); P63096; Gai1:RGS12 GoLoco peptide FP, rhodamine, 10 min; Potency, µM (doses to about 61.6 µM), usual class: inhibitors; 0.44% of 230,000 active; active = well fitted inhibition curve with a large enough effect, not every such curve was filed as active; inactive = no such curve, though single readings can be large or run the other way; note: nearly all actives have a fitted effect of over 30% in size
Target sequence (P63096 whole entry, looked up): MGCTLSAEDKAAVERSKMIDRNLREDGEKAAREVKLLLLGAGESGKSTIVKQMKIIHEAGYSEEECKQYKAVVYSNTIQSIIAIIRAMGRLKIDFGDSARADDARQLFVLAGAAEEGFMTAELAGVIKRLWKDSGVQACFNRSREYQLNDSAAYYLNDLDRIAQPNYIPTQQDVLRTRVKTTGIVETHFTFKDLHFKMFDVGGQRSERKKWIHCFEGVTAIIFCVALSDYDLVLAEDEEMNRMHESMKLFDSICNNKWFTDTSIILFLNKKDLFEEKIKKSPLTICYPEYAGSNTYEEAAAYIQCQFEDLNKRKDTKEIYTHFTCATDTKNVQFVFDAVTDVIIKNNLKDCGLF
FBPA coupling cs – counter-screen for Giardia aldolase inhibitors: coupling enzyme system. activity change, negative = inhibition, % at 58.2 µM, hits read low. AID 2472. coupling enzyme system counterscreen, AmpLite Red fluorescence. 0.67% of 290,000 active; in the data active = activity change below about -30%
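Fluorescence at 525 nm excitation and 598 nm emission measured inhibition of the coupled detection system without aldolase. Compounds (at 57.5 uM final) were preincubated 10 min at room temperature with coupling enzyme reagent before a 20 min substrate/AmpLite Red step.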
VDR inhibitor – inhibitors of human vitamin D receptor. Potency, µM, most hits filed as inhibitors. VDR-SRC2-3 peptide fluorescence polarization, 2 h. 0.93% of 400,000 active. P11473
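Reagent solutions, kept cold and dark, are dispensed first; compounds are then pinned in at 23 nl, plates briefly spun, and incubated 2 h at ambient temperature. Inhibition of VDR–SRC2-3 peptide binding is read by fluorescence polarization.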
A number is an active result; 0 = inactive; ? = inconclusive; - = no result shown; [ ] = remark or other dose. Unless noted, calls come from the whole dose curve; as a rule, active = well fitted curve in the direction sought with a large enough effect; inconclusive = small, poorly fitted or top-dose-only effect, or another doubt; inactive = no such curve, though single readings can be large; an effect the other way counts as inactive or inconclusive.

SMILES | HttQ103 aggreg | KDM4E inh | HTT ATP protect | RGS12 GoLoco inh | FBPA coupling cs | VDR inhibitor
COc1ccc(N2CSC3=C(C#N)C(c4cccs4)CC(=O)N3C2)cc1 (centres undefined) | 0 | 0 | 0 | 0 | -48.7 | 0
O=C(CSCc1cnn(-c2ccccc2)c1-n1cccc1)NCc1ccccc1F | - | - | - | - | - | 0
COc1ccc(Cc2nc3ccc(C(=O)NC(C)Cc4ncccc4C)cc3o2)cc1OC (centres undefined) | - | - | - | - | - | 0
O=C(CCn1c(=O)oc2cc(Cl)ccc21)Nc1ccc(O)cc1 | - | - | - | - | 0 | 0
Nc1c(C(=O)NCc2ccccc2)c2nc3ccccc3nc2n1CCCN1CCOCC1 | 0 | ? | - | 0 | 0 | 0
Oc1c(CN2CCOCC2)cc(COCc2ccccc2)c2cccnc12 | ? | 25µM | 0[10 µM] | 0 | 0 | ?
C#CCOC(=O)Nc1cc(C)n(-c2ccccc2)n1 | 0[9.22 µM] | 0 | 0[10 µM] | 0 | 0 | 0
Cc1cc(NC(=O)CSCC(=O)N(c2cccc(Cl)c2)C(C(=O)NC2CCCCC2)c2ccc(O)c(O)c2)no1 (centres undefined) | 0 | 10µM | 0[10 µM] | 0 | 0 | 0
O=S(=O)(c1ccc(C(F)(F)F)cc1)N1CCN(c2nc(-c3cccs3)nc3ccccc23)CC1 | - | - | - | - | - | 0
CCOc1ccccc1CNC(=O)c1cc2c(=O)n(Cc3ccco3)ccc2nc1C | - | - | - | - | - | 0
CCCCc1c(CCC)c(=N)c2ccccc2n1C | 8.9µM | ? | 0[10 µM] | 11µM | 0 | 0
N#Cc1ccccc1-c1ccc2ncnc(NCc3ccccc3)c2c1 | - | - | 0 | 0 | 0 | 0
O=C(CCCn1c2ccccc2c(=O)c2ccccc21)Nc1cccc(Cl)c1 | - | - | - | - | - | 0
COc1ccc(C(=O)n2nnc3ccccc32)cc1Br | 0 | 0 | 0[0.074 µM] | 0 | 0 | 0
CCOC(=O)c1nnn(CC(=O)N2N=C(c3ccc(Cl)cc3)CC2c2ccc(OC)cc2)c1C(=O)OCC (centres undefined) | 0 | 31.6µM | 0[10 µM] | 0 | 0 | 0
Cc1ccc(-c2csc(NC(=O)C3CCN(S(=O)(=O)c4cccs4)CC3)n2)cc1 | ? | 0 | 0[10 µM] | 0 | 0 | 0
O=[N+]([O-])c1ccc(O)c(-c2nn[nH]n2)c1 | 0 | 0.398µM | 0 | 0 | 0 | 0
CCS(=O)(=O)N1CCN(c2ccc([N+](=O)[O-])c(NCC3CCCO3)c2)CC1 (centres undefined) | 0 | 0 | 0 | 0 | 0 | 0
O=C1OC(c2cccs2)=N/C1=C/c1ccc(-c2cccc(C(=O)O)c2)o1 | 0 | ? | 0 | 0 | 0 | 79µM
CCN(CC)c1ccc(NC(=O)CN(C)S(=O)(=O)c2cccc3nsnc23)c(C)c1 | - | - | - | - | - | 0
Cc1ccc(Nc2ncnc3sc(C)c(C)c23)cc1 | ? | 0 | 0[10 µM] | 0 | 0 | 0
COc1ccc(O)c(CN2CCC(n3nccc3NC(=O)CCOc3ccccc3)CC2)c1 | - | - | - | - | - | 0
CCCCC[C@H](O)/C=C/C1C(=O)C=C[C@H]1C/C=C\CCCC(=O)OC (some centres undefined) | - | - | - | - | - | 25.1µM
COC(=O)[C@H](Cc1ccccc1)NC(=O)NCCc1ccccc1F | - | - | - | - | 0 | 0
O=C1/C(=C/C=C/c2ccco2)SC(=S)N1NS(=O)(=O)c1ccccc1 | 0[9.22 µM] | 15.8µM | 0[10 µM] | 0 | 0 | 0
SMILES | HttQ103 aggreg | KDM4E inh | HTT ATP protect | RGS12 GoLoco inh | FBPA coupling cs | VDR inhibitor
Clc1ccc(Nc2ncnc3ccc(Br)cc23)cc1 | 0 | ? | 0 | - | 0 | 0
COc1ccc(-c2cn3nc(N4CCCC(C(=O)NCc5ccccc5Cl)C4)sc3n2)cc1 (centres undefined) | - | - | - | - | - | 0
O=C(CSCc1ccc(C(=O)O)cc1)Nc1ccc2ccccc2c1 | 40µM | 0 | - | 0 | 0 | 0
CCN1CCN(c2cc(N3CCN(C(=O)c4ccco4)CC3)c3c4c(onc24)-c2ccccc2C3=O)CC1 | - | - | - | - | -30.4 | 0
O=C(COc1ccc([N+](=O)[O-])cc1)Nc1ccc(C(=O)NCc2cccnc2)cc1 | 3.5µM | 0 | 0 | 0 | 0 | 0
CC(C)(C)C(=O)Nc1ccc(-c2nc3ccccc3s2)cc1 | - | - | - | - | - | 0
CCOc1ccc(C2NC(=O)C(C#N)=C(S)N2c2ccc(C)cc2)cc1OC (centres undefined) | 0 | 0 | 0 | 0 | 0 | 18µM
Cc1nnc(C)c2c(C)n(Cc3ccc4c(c3)OCO4)c(C)c12 | 0 | 22µM | 0[10 µM] | 0 | 0 | 0
CN(C1=C(N2CCOCC2)C(=O)c2ccccc2C1=O)c1ccccc1 | 0 | 0 | 0[10 µM] | 0 | -40 | 0
Cc1ccc2nc(-c3cccc(S(=O)(=O)N(C)C)c3)cn2c1 | 0 | 0 | 0 | 0 | -32 | 0
c1cc(SSc2ccncc2)ccn1 | - | - | - | - | 0 | 32µM
COc1ccccc1/C=N/NC(=O)CNC(=O)c1ccccc1 | 0[9.22 µM] | 0 | 0[10 µM] | 0 | 0 | 0
CS(=O)(=O)Nc1cccc(-c2nc(Nc3ccc(F)cc3)c3ccccc3n2)c1 | - | ? | 0 | 0 | 0 | 0
COc1ccc2c(c1)CC/C(=C\C=C\c1ccccc1OC)C2=O | 0 | 0 | 0[10 µM] | 0 | -40 | 0
COc1ccc(/C=N/N2CCN(c3ccccc3OC)CC2)cc1OC | 0 | 0 | 0[10 µM] | 0 | 0 | 0
O=C(NCCO)c1ccc(Cl)cc1 | - | - | 0[10 µM] | 0[14.2 µM] | - | -
CCC1Nc2ncnc(N3CCOCC3)c2N(Cc2ccc(OC)cc2)C1=O (centres undefined) | - | - | - | - | - | 79µM
C[C@H](C(=O)O)c1ccc2cc(O)ccc2c1 | - | - | - | - | 0 | 0
CC(=O)N1C(=O)C2(C(C#N)=C(N)Oc3c2c(C)nn3-c2ccccc2)c2ccccc21 (centres undefined) | 0 | 0 | 0 | 0 | 0 | 0
O=S(=O)(Nc1cc(O)cc2cccnc12)c1ccc(Cl)s1 | - | - | - | - | -64 | -
COc1ccc(N(C(=O)CSCC(=O)Nc2cc(C)on2)C(C(=O)NC2CCCCC2)c2ccc(O)c(O)c2)cc1 (centres undefined) | 0 | 11.2µM | 0[10 µM] | 0 | 0 | 0
CC(=O)c1c2c3c(c(Br)ccc3n(C)c1=O)C(=O)c1ccccc1-2 | - | - | - | - | - | 0
COc1ccc2ccccc2c1C(=O)/C=C\c1ccoc1 | ? | 25.1µM | - | 0 | 0 | 0
O=C(N/N=C/c1ccc(N2CCCCC2)o1)c1ccccc1[N+](=O)[O-] | ? | 0 | - | 0 | 0 | 39.8µM
C=CCn1c(C)cc(C)c(C#N)c1=O | 0 | ? | 0 | 0 | 0 | 0
SMILES | HttQ103 aggreg | KDM4E inh | HTT ATP protect | RGS12 GoLoco inh | FBPA coupling cs | VDR inhibitor
N[C@@H](Cc1c[nH]c2ccccc12)C(=O)NCC(=O)O | - | - | 0 | - | - | -
COc1ccc([C@@H]2C[C@H]3CN(c4ccccc4)C(=O)[C@]34CCCN24)c(OC)c1OC | 0[9.22 µM] | 0 | 0[10 µM] | 0 | 0 | 0
CCCN(CCC)S(=O)(=O)c1ccc(C(=O)Nc2nnc(CSC)o2)cc1 | 11µM | ? | 0 | 0 | 0 | 0
Cc1cc(C)nc(SSc2nc(C)cc(C)n2)n1 | - | - | - | - | 0 | 7.1µM
COc1cc(O)c(C(=O)c2ccccc2)cc1S(=O)(=O)O | 0 | - | ? | 0 | 0 | 0
COc1cc(-c2nnc(NC(=O)CS(=O)(=O)c3ccc(C)cc3)o2)cc(OC)c1OC | - | - | - | - | - | 0
